The record followed here is PubChem BioAssay AID1224864 (Chung Lab, Department of Pediatrics, Emory University, 2016).

Screen size: about 2,000 compounds; about 20 (1%) were called active. How the calls were made is not given here. The entries come from a sample that favours actives as a whole. Residues, ends and D or L forms follow the SMILES beside them. *: point of attachment. Boc = CC(C)(C)OC(=O)*; OBn = c1ccc(CO*)cc1

Sequence of Cystic fibrosis transmembrane conductance regulator (Homo sapiens) (P13569 whole entry, looked up, stated change not applied): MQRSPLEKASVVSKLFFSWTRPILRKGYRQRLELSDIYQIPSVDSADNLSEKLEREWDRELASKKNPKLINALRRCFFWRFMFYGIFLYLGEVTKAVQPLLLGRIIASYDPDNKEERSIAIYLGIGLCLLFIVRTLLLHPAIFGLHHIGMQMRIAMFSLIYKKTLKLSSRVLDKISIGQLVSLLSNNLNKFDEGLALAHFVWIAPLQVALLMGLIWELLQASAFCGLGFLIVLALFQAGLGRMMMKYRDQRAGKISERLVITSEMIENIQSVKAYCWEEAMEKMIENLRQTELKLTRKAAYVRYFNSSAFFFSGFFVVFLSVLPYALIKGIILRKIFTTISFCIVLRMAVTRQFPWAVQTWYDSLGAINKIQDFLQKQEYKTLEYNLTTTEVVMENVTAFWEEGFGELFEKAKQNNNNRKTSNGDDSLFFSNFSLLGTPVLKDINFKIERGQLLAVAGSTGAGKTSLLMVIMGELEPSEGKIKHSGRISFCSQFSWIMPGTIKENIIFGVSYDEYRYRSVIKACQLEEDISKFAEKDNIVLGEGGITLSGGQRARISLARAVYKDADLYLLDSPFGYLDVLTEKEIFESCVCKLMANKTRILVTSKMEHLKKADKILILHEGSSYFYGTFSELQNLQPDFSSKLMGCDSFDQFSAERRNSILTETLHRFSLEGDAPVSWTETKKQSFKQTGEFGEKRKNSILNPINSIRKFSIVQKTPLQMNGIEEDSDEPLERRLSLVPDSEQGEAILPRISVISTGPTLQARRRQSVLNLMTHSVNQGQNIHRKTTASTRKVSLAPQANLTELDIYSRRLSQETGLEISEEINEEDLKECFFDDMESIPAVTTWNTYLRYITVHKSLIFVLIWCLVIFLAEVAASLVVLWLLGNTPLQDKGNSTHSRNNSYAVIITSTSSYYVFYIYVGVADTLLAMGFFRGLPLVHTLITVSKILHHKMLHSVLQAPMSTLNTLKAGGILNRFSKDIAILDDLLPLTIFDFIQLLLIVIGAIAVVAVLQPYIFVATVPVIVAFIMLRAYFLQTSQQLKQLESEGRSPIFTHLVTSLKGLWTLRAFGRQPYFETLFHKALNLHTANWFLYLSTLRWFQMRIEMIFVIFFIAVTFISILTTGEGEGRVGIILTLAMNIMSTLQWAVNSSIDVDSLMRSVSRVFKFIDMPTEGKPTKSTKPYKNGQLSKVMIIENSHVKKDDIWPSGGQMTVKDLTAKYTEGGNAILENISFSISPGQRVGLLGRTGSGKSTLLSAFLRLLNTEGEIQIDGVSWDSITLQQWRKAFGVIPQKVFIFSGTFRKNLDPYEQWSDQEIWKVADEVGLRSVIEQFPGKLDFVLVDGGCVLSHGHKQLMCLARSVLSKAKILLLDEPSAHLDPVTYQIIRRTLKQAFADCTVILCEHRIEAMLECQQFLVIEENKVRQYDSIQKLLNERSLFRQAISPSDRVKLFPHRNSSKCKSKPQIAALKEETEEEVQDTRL

This test has as its target Cystic fibrosis transmembrane conductance regulator (Homo sapiens) (UniProt P13569). The experiment in a line: F508del-CFTR plasma membrane relocalization enhancers – imaging, HeLa, high-content microscopy, immunofluorescence, primary screen (AID 1224864).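 Further: HeLa cells stably expressing F508del-CFTR stained with 3G11 antibody against NBD1.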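 On plasma membrane CFTR intensity: mean immunofluorescence in a thin cell-margin band taken as plasma membrane.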 Conditions: PM immunofluorescence imaging, 24 h, at 10 µM, stronger effect = higher value, relative to vehicle wells set at 100; total CFTR intensity: measured here: total cellular F508del-CFTR signal.
With `O=C(O)[C@H](Cc1ccccc1)NC(=O)N1CCC(Cc2ccccc2)CC1`, the plasma membrane CFTR intensity is 89% (inactive) and the total CFTR intensity amounted to 83%.
The corresponding values for `COC(=O)c1ccccc1NC(=O)c1ccc(COc2ccc3c(c2)CCC3)cc1` are 84% (inactive) and 83%.
As to `NCc1ccccc1COc1ccccc1`, the plasma membrane CFTR intensity is 81% (inactive) and the total CFTR intensity came out at 83%.
The corresponding values for `Cc1ccc(/C=N/Nc2nc(C(C)(C)C)cs2)o1` are 135% (active) and 153%.
The corresponding values for `O=C(NCCO)c1ccc(Cl)c(Cl)c1` are 90% (inactive) and 90%.
The corresponding values for `COc1cc2ccc(=O)oc2c(O)c1OCC=C(C)C` are 86% (inactive) and 92%.
In the case of `Cc1coc2cc3oc(=O)c(CCC(=O)O)c(C)c3cc12`, the plasma membrane CFTR intensity was 105% (inactive) and the total CFTR intensity came to 107%.
The corresponding values for `C[C@]12CC[C@@H]3c4ccc(O)cc4CC[C@H]3[C@@H]1CC[C@@H]2OC(=O)CCC(=O)O` are 78% (inactive) and 84%.
The corresponding values for `CC(=O)c1c(N)nc2n(c1=O)CCCCC2` are 80% (inactive) and 78%.
The corresponding values for `CCOC(=O)/C=C1\NC(C)(C)Cc2cc(OC)c(OC)cc21` are 86% (inactive) and 89%.
In the case of `COc1ccc(S(=O)(=O)NC(Cc2cnc[nH]2)C(=O)O)cc1` (stereo not drawn), the plasma membrane CFTR intensity is 75% (inactive) and the total CFTR intensity was 82%.
The corresponding values for `COc1ccc(/C=C\c2cc(OC)c(OC)cc2CC[N+](C)(C)C)cc1OC` are 81% (inactive) and 82%.
On to `Fc1ccc(C(c2ccc(F)cc2)N2CCN(C/C=C/c3ccccc3)CC2)cc1`, for which the plasma membrane CFTR intensity was 99% (inactive) and the total CFTR intensity worked out at 120%.
The corresponding values for `COC(=O)CN1CC(=O)N(c2ccccc2)C1=S` are 83% (inactive) and 81%.
As to `CC(C)Cc1nc(NCCN2CCOCC2)c(C#N)c2c1COC(C)(C)C2`, the plasma membrane CFTR intensity was 96% (inactive) and the total CFTR intensity was 92%.
The corresponding values for `Nc1ccc(N)c(C(=O)O)c1` are 77% (inactive) and 82%.
As to `COc1ccccc1/C=C/CN1CCN(Cc2ccc(F)cc2)C(CCO)C1` (stereo not drawn), the plasma membrane CFTR intensity is 77% (inactive) and the total CFTR intensity is 77%.
The corresponding values for `Cc1csc(N)n1` are 86% (inactive) and 87%.
The corresponding values for `CCC(C(=O)OCCN(CC)CC)c1ccccc1` (stereo not drawn) are 95% (inactive) and 100%.
The corresponding values for `Cc1coc2c1c(C)cc1oc(=O)c(Cc3ccccc3)c(C)c12` are 91% (inactive) and 91%.
As to `Cn1c(=O)c2nc3ccccc3nc2n(C)c1=O`, the plasma membrane CFTR intensity was 96% (inactive) and the total CFTR intensity is 90%.
The corresponding values for `COc1ccccc1NC(=O)N1CCc2[nH]c3ccc(Cl)cc3c2C1` are 92% (inactive) and 84%.
The corresponding values for `CN(CCCN1CCOCC1)Cc1cn(C)nc1-c1ccccc1F` are 84% (inactive) and 87%.
Turning to `CN/C(=C/[N+](=O)[O-])NCCSCc1ccc(CN(C)C)o1`, the plasma membrane CFTR intensity is 88% (inactive) and the total CFTR intensity was determined as 83%.
The corresponding values for `CC(C)OC(=O)C1C(=O)CC(C)(O)C(C(=O)OC(C)C)C1c1cccc(O)c1` (stereo not drawn) are 77% (inactive) and 78%.
The corresponding values for `COc1cccc(CC2CC(=O)N(c3ccc4c(C)cc(=O)oc4c3)C2=O)c1` (stereo not drawn) are 77% (inactive) and 83%.
In the case of `O=C1OC(=O)C2C1[C@@H]1CC[C@H]2O1` (stereo partly drawn), the plasma membrane CFTR intensity is 120% (active) and the total CFTR intensity worked out at 133%.
The corresponding values for `O=C(O)c1ccc(N2C(=O)/C(=C\c3ccccc3)N=C2c2ccccc2)cc1` are 78% (inactive) and 78%.
Turning to `CS(=O)(=O)Oc1ccc2c(c1)O/C(=C\C=C\c1ccccc1)C2=O`, the plasma membrane CFTR intensity is 92% (inactive) and the total CFTR intensity amounted to 97%.
The corresponding values for `COC(=O)c1cc(-c2ccc(C)o2)nc2ccccc12` are 96% (inactive) and 99%.
On to `CC(=O)NC(Cc1ccccc1)C(=O)OCC(=O)c1ccccc1` (stereo not drawn), for which the plasma membrane CFTR intensity was 77% (inactive) and the total CFTR intensity is 78%.
The corresponding values for `Cc1ccc([N+](=O)[O-])cc1NC1OC(CO)C(O)C1O` (stereo not drawn) are 85% (inactive) and 85%.
The corresponding values for `CC(=O)c1c[nH]c2ccc(C)cc2c1=O` are 83% (inactive) and 84%.
The corresponding values for `CN(C)CCOCCOc1ccc(Cl)cc1Br` are 81% (inactive) and 81%.
Turning to `CC[N+]1(C)CC2CCC(C)(C1)C2(C)C` (stereo not drawn), the plasma membrane CFTR intensity is 72% (inactive) and the total CFTR intensity was 75%.
The corresponding values for `COC1CCCCC1Nc1ccc(C)c(C)c1` (stereo not drawn) are 80% (inactive) and 82%.
The corresponding values for `Cn1c2[n+](c3ccc(Cl)cc3c1=O)Cc1ccccc1-2` are 78% (inactive) and 85%.
As for `CC(C)Cn1c(=S)[nH]c2cc(C(=O)O)ccc2c1=O`, the plasma membrane CFTR intensity was 78% (inactive) and the total CFTR intensity came to 81%.
The corresponding values for `COc1ccc2c(c1OC)C(C1c3c(cc4c(c3OC)OCO4)CCN1C)OC2=O` (stereo not drawn) are 116% (inactive) and 112%.
Take `CC12CCCCN1CCCc1c2[nH]c2ccccc12` (stereo not drawn): the plasma membrane CFTR intensity is 104% (inactive) and the total CFTR intensity is 100%.
The corresponding values for `CNC[C@H](O)c1cccc(O)c1` are 92% (inactive) and 96%.
The corresponding values for `COc1ccc(CNC(=O)c2cc3c(=O)n4ccccc4nc3n(Cc3cccnc3)c2=N)cc1` are 556% (inactive) and 561%.
The corresponding values for `COc1cc(-c2nnc(-c3cccs3)o2)cc(OC)c1OC` are 96% (inactive) and 87%.
`O=C(CN1C(=O)c2ccccc2C1=O)Nc1cccc([N+](=O)[O-])c1`: the plasma membrane CFTR intensity was 90% (inactive) and the total CFTR intensity was found to be 91%.
For the compound `N#C/C(C(N)=O)=c1/ccc2c(c1)N1C3=C(CCCC3)CC3CCCCC31N=2` (stereo not drawn), the plasma membrane CFTR intensity was 109% (active) and the total CFTR intensity amounted to 123%.
The corresponding values for `O=C1CN(O)C=C2N=c3ccccc3=C2N1c1ccc([N+](=O)[O-])cc1` are 72% (inactive) and 74%.
The corresponding values for `CC(C)OC(=O)CC1C(=O)NCCN1C(=S)NC(=O)c1ccccc1Cl` (stereo not drawn) are 79% (inactive) and 80%.
The corresponding values for `CCOC(=O)C1C2C=CC3(CN(c4ccc(Cl)c(F)c4)C(=O)C13)O2` (stereo not drawn) are 84% (inactive) and 83%.
For the compound `CCOC(=O)C1C(=O)CC(C)(O)C(C(=O)OCC)C1/C=C/c1ccccc1` (stereo not drawn), the plasma membrane CFTR intensity was 95% (inactive) and the total CFTR intensity was determined as 102%.
The corresponding values for `CCOC(=O)C1=C(N)Oc2c(c(=O)[nH]c3ccccc23)C1c1ccccc1` (stereo not drawn) are 93% (inactive) and 96%.
The corresponding values for `N#C/C(=C/c1ccccc1)C(=O)NCc1ccccc1` are 124% (active) and 125%.
The corresponding values for `CC1(C)CC(c2csc(N)n2)CCO1` (stereo not drawn) are 90% (inactive) and 92%.
As for `CCOc1ccc(NC(=O)N[C@@H](CCSC)C(=O)OC)cc1`, the plasma membrane CFTR intensity was 88% (inactive) and the total CFTR intensity was determined as 88%.
The corresponding values for `O=C(NNC(=O)c1cccs1)c1ccco1` are 93% (inactive) and 90%.
The corresponding values for `Fc1ccccc1CNCCC(Cc1ccccc1)c1ccc2c(c1)OCO2` (stereo not drawn) are 171% (inactive) and 228%.
Take `CC(=O)Nc1nc(CCC(C)C)cc2c1c(=O)oc1ccccc12`: the plasma membrane CFTR intensity was 77% (inactive) and the total CFTR intensity is 80%.
The corresponding values for `CCCCC/C=C\C[C@H](O)/C=C/c1cccc(C[C@H](O)CCCCO)n1` are 107% (active) and 126%.
For the compound `CCC(C(=O)Nc1ccc2c(c1)OCCO2)c1ccccc1` (stereo not drawn), the plasma membrane CFTR intensity was 78% (inactive) and the total CFTR intensity amounted to 76%.
The corresponding values for `O=C(O)c1ccc(OCCn2ccnc2)cc1` are 77% (inactive) and 82%.
The corresponding values for `O=c1c2[nH]c3ccccc3c2ncn1CCC1=CCCCC1` are 87% (inactive) and 88%.
The corresponding values for `CC(=O)[C@@H]1[C@@H](C(=O)c2ccc(C)cc2)[C@]2(C(=O)Nc3ccccc32)[C@H]2C=Cc3cc(F)ccc3N12` are 77% (inactive) and 114%.
Regarding `O=C(O)C(O)c1ccccc1` (stereo not drawn), the plasma membrane CFTR intensity was 89% (inactive) and the total CFTR intensity was 81%.
The corresponding values for `COC(=O)C1[C@H]2C(=O)N(Cc3cccs3)C[C@]23C=C[C@H]1O3` (stereo partly drawn) are 92% (inactive) and 95%.
As to `CCc1cccc2c1NC1(CCCC1)CC2C` (stereo not drawn), the plasma membrane CFTR intensity was 74% (inactive) and the total CFTR intensity turned out to be 89%.
The corresponding values for `FC(F)(F)c1ccc(-c2noc(CN3CCCN(C4CCCCC4)CC3)n2)cc1` are 95% (inactive) and 100%.
The corresponding values for `COc1ccc2cc(C3(C)NC(=O)NC3=O)ccc2c1` (stereo not drawn) are 89% (inactive) and 88%.
The corresponding values for `O=C1C(=O)c2ccccc2C(O)=C1c1ccccc1F` are 70% (inactive) and 75%.
On to `CC(=O)N=c1sc(S(N)(=O)=O)nn1C`, for which the plasma membrane CFTR intensity is 125% (active) and the total CFTR intensity is 144%.
The corresponding values for `CC(COc1ccccc1)N(CCCl)Cc1ccccc1` (stereo not drawn) are 78% (inactive) and 80%.
With `CC(C)CC(=O)N(Cc1ccc(F)cc1)C1CCS(=O)(=O)C1` (stereo not drawn), the plasma membrane CFTR intensity was 96% (inactive) and the total CFTR intensity was 98%.
The corresponding values for `C[C@@H]1C[C@H](Nc2ccccc2)c2ccccc2N1C(=O)c1cccnc1` are 97% (inactive) and 103%.
The corresponding values for `Cc1cc(OCC(=O)C(C)(C)C)c2c(C)c(C)c(=O)oc2c1` are 86% (inactive) and 86%.
The corresponding values for `C=C(C)COc1ccc(-c2nc(N)ncc2-c2ccc(OC)cc2)c(O)c1` are 82% (inactive) and 81%.
On to `CC(NC(=O)c1ccc(OC2CCN(Cc3ccccn3)CC2)cc1)c1ccccc1` (stereo not drawn), for which the plasma membrane CFTR intensity is 73% (inactive) and the total CFTR intensity was 66%.
The corresponding values for `CCOC(=O)c1ccccc1NC(=O)c1ccc(F)cc1` are 101% (inactive) and 103%.
The corresponding values for `O=C(N/N=C\c1cc([N+](=O)[O-])ccc1N1CCOCC1)c1ccccn1` are 79% (inactive) and 75%.
The corresponding values for `CCOC(=O)Cc1c(C)nc(N)[nH]c1=O` are 82% (inactive) and 81%.
For the compound `CSCCC(NC(C)=O)C(=O)Oc1ccc2c3c(c(=O)oc2c1)CCCC3` (stereo not drawn), the plasma membrane CFTR intensity was 80% (inactive) and the total CFTR intensity was found to be 80%.
Take `COc1ccc(CC(=O)c2c(O)cc(O)cc2O)cc1OC`: the plasma membrane CFTR intensity is 83% (inactive) and the total CFTR intensity was 82%.
The corresponding values for `Cc1ccc2c(c1)C(C)(C)[C@]1(C)NC(=O)CCN21` are 94% (inactive) and 97%.
The corresponding values for `CC(NCCc1ccc(O)cc1)C(O)c1ccc(O)cc1` (stereo not drawn) are 101% (inactive) and 96%.
The corresponding values for `Cc1cc(C(=O)NC(CC(C)C)C(=O)O)cc(C)c1[N+](=O)[O-]` (stereo not drawn) are 73% (inactive) and 71%.
For `CN(C)c1cc(NC(=O)CN2CCOCC2)c2ccccc2n1`, the plasma membrane CFTR intensity was 91% (inactive) and the total CFTR intensity came to 88%.
`C(=C\c1ccccc1)/CN1CCN(C(c2ccccc2)c2ccccc2)CC1`: the plasma membrane CFTR intensity is 107% (active) and the total CFTR intensity stood at 125%.
The corresponding values for `CCOC(=O)C1(CCCc2ccccc2)CCN(C2CCN(C(C)=O)CC2)CC1` are 94% (inactive) and 101%.
The corresponding values for `CC(C)CC(NC(=O)C(NC(=O)OC(C)(C)C)C(C)C)C(=O)NC(CCC(=O)OCc1ccccc1)C(N)=O` (stereo not drawn) (Boc-Val-Leu-Glu(OBn)-NH2; configuration not given here) are 82% (inactive) and 80%.
The corresponding values for `Cc1ccc(/C=N/NC(=O)C2(C)CC2(Br)Br)cc1` (stereo not drawn) are 82% (inactive) and 80%.
With `Cn1nc(-c2ccc(Cl)cc2)nc2c(=O)n(C)c(=O)nc1-2`, the plasma membrane CFTR intensity is 84% (inactive) and the total CFTR intensity was 86%.
The corresponding values for `O=C(O)CCCN1C(=O)NC2NC(=O)NC21` (stereo not drawn) are 91% (inactive) and 95%.
